# Bioassay records as filed in PubChem.
# Only a selection was taken, and hits are over-represented in it overall.
# ST2 IL33 inh: inhibitors of human ST2 (IL1RL1) binding to IL-33, primary screen, biochemical, AlphaLISA. 78,000 tested, 2.3% active. AlphaLISA ST2-Fc/biotin-IL-33 interaction, 1 h. AID 1259354, 2018. Interleukin-1 receptor-like 1 (Homo sapiens), Q01638. inhibition, % for hits at 17 µM; in the data active means inhibition above about 30%
# * hit, by the source's call; i = inactive.
SMILES,ST2 IL33 inh
CCc1ccccc1NC(=O)C(C)N(c1ccccc1)S(C)(=O)=O (stereo not drawn),i
CCOc1ccc(CN=c2c([N+](=O)[O-])nn(-c3ccccc3)n2O)cc1OC,i
Cc1ccc(C2CC(C(F)(F)F)n3nc(C(=O)N4CCCC4)c(Cl)c3N2)cc1 (stereo not drawn),i
COc1cc(OC)c(OC)cc1C=C1C(=O)OC(C)(c2ccccc2)OC1=O (stereo not drawn),i
Cc1cc2c(cc1[N+](=O)[O-])-c1ncccc1C2=Nc1ccccc1,32%*
CCc1ncc2c(n1)CN(C(=O)c1cccc3c(C)c(C)[nH]c13)C2,i
COc1cc(N(C)CCC(O)c2ccccc2)ncn1 (stereo not drawn),i
COc1cccc(CN2Cc3ccccc3N(CC(=O)NCC3(N4CCOCC4)CCCC3)C2=O)c1,i
CCn1c2ccccc2c2cc(/C=C/[N+](=O)[O-])ccc21,38%*
O=C1OC(c2ccccc2)OC(=O)C1=Cc1ccc(-c2cc(C(=O)O)ccc2Cl)o1 (stereo not drawn),i
COc1ccc(N2CC(NC(=O)c3ccc(Br)o3)CC2=O)cc1 (stereo not drawn),31%*
O=C(NC[C@H]1O[C@@H](CO)[C@@H](O)[C@H]1N1CCN(c2ncccn2)CC1)N1CCOCC1,i
O=C(Nc1c(-c2ccccc2)nc2ccccn12)C1CCCCC1,i
COc1ccccc1NS(=O)(=O)c1cc([N+](=O)[O-])ccc1C,i
O=C(CC1CCCCC1)Nc1cccnc1,i
CCN1/C(=c2/sc3nc4ccccc4n3c2=O)C=Cc2cc(C)ccc21,i
CC(C)CCNC(=O)C1c2ccccc2C(=O)N2CCc3ccccc3C12 (stereo not drawn),i
COc1cccc(C=Nc2ccc(S(=O)(=O)Nc3cc(C)on3)cc2)c1O,i
COc1ccc(Br)cc1/C=C1N=C(/C=C/c2ccccc2OC)OC\1=O,i
COc1ccc(OCC(=O)NC2CCCCC2)cc1,i
COc1ccc(S(=O)(=O)Nc2ccccc2C)cc1,i
COc1ccc(N=Cc2c(C)c(Cl)c(C)c([N+](=O)[O-])c2O)cc1OC,i
Clc1ccccc1/C=C/C=Nc1ccc(N2CCOCC2)cc1,38%*
O=C(NC[C@@H]1C[C@@H]2C=C[C@H]1C21CC1)c1ccc(OC2CCN(Cc3ccccn3)CC2)cc1,i
CCn1c2ccccc2c2cc(NC(=O)CSc3cc(=O)n(C)c4ccccc34)ccc21,i
SMILES,ST2 IL33 inh
CCn1cc(C(=O)NCCOC)c(=O)c2cc(S(=O)(=O)N3CC(C)CC(C)C3)ccc21 (stereo not drawn),i
O=C(NC1CC(=O)N(CCCc2ccccc2)C1)c1cccc2nccnc12 (stereo not drawn),i
O=C(c1ccc2c(Cl)c3c(nc2c1)CCCC3)N1CCN(c2ncccn2)CC1,i
COc1cccc(-c2nc3cc(N=Cc4ccc([N+](=O)[O-])cc4)ccc3o2)c1,i
CCOc1ccccc1NC(=O)COc1ccc(Br)cc1C,i
CC(C)NC(=O)c1cc(-c2ccc(Cl)c(Cl)c2)on1,i
Cc1ccc(C(C)C)c(OCC(=O)Nc2nc(C)cc(C)n2)c1,i
c1cc2occc2c(N2CCN(Cc3nc4c(s3)CCCC4)CC2)n1,i
CC(Oc1ccc(C=C2C(=O)c3ccccc3C2=O)cc1)C(=O)O (stereo not drawn),i
O=C1OC(c2ccc(Cl)cc2Cl)=N/C1=C\c1ccccc1,i
CCCCOC(=O)Nc1ccc(N(C)C)cc1,42%*
O=C(Nc1ccccc1I)c1ccc(Cl)cc1[N+](=O)[O-],30%*
COc1ccc(CNC(=O)NCCc2nc3cccnc3n2Cc2ccccc2)cc1,63%*
O=C(O)c1ccc(NC2=CC(=NS(=O)(=O)c3ccccc3)c3ccccc3C2=O)cc1,48%*
COc1cc(CN2CCN(c3ncccn3)CC2)c([N+](=O)[O-])cc1OC,i
[N-]=C=C1C(=O)N(CCc2ccccc2)C(=O)C([n+]2ccccc2)C1c1ccc([N+](=O)[O-])cc1 (stereo not drawn),42%*
O=[N+]([O-])c1ccc(Cl)c(N=Cc2nc(-c3ccc(Br)cc3)oc2O)c1,i
COc1ccc(CC(=O)N(Cc2ccccc2)Cc2ccccc2)cc1,i
CCCn1cnnc1CNc1nc(-c2ccccc2)nc2c1CCNC2,i
Nc1ccc(-c2nc3ccccc3[nH]2)cc1,i
Cc1ccc(-c2nc3cnccn3c2NC2CCCCC2)o1,i
COc1ccc(C2CC(c3ccccc3)=NN2C(=O)c2ccccc2)cc1 (stereo not drawn),i
NNC(=O)C(=O)Nc1nc(-c2ccc(Cl)cc2)cs1,i
CC(C)c1ccc(C(=O)NC2CCCC2)cc1,i
